From PubChem BioAssay AID686979 (National Center for Advancing Translational Sciences (NCATS), 2013)
About 50,000 (12%) of roughly 420,000 compounds were called active. Another 26% or so got no clear call; they are omitted. This is one part of a sample in which actives are shown more often than they occur. Calls come from the whole dose curve; as a rule, active = well fitted inhibition curve with a large enough effect; inconclusive = small, poorly fitted or top-dose-only effect; inactive = flat fitted curve, though single readings scatter.

Assay: qHTS for Inhibitors of human tyrosyl-DNA phosphodiesterase 1 (TDP1): qHTS in cells in presence of CPT; note: nearly all actives have a fitted effect of over 55% in size
Conditions: chicken DT40 Tdp1-/-;hTDP1 cells + 20 nM CPT, ATP luminescence, 48 h; series mostly up to 46.2 µM; activity change, negative = growth inhibition: at the top concentration
Summary of the method: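 Chicken DT40 Tdp1-/- cells complemented with human TDP1, 400 cells/well, exposed to compounds plus 20 nM camptothecin for at least 48 h at 37 C; viability read as ATP content by CellTiter-Glo luminescence.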
% is set by controls: 0 for no effect and ±100 for the full control effect; potency is the fitted concentration of half-maximal effect.

Row | SMILES | activity change, negative = growth inhibition | Potency
1 | COc1ccccc1C1C(C(N)=O)=C(C)Nc2nc(CCCO)nn21 (centres undefined) | -0.304% (inactive) | 
2 | CSCCC(NC(=O)COc1ccccc1)C(=O)OCCOc1ccc(F)cc1 (centres undefined) | 1.47% (inactive) | 
3 | O=C(COC(=O)c1ccc2c(c1)OCCO2)NCc1ccccc1Cl | 11.6% (inactive) | 
4 | CC(C)C[C@H](NC(=O)N1CCn2c1nc1ccccc12)C(=O)NC1CC1 | -19.7% (inactive) | 
5 | COCCCn1c(C(=O)NC2CCCCC2)cc2c(=O)n3cccc(C)c3nc21 |  | 18.4 µM (active)
6 | Cc1nn(C)c(Cl)c1CN1CCC(n2nccc2NC(=O)C2CCCC2)CC1 | -1.25% (inactive) | 
7 | COc1ccc(/C=C2/C(=O)N(c3ccccc3)N=C2C)c(OC)c1 | 3.05% (inactive) | 
8 | CCOC(=O)[C@]12CCC=C1N(CCC1=CCCCC1)C(=O)[C@H](CC(=O)NCc1ccc(C)o1)C2 |  | 16.4 µM (active)
9 | CCN(CCCNC(=O)c1cc(Nc2ccc(OC)cc2)nc2ccccc12)c1cccc(C)c1 |  | 20.6 µM (active)
10 | CCc1cc2c(NC(Cc3ccccc3)C(=O)O)ncnc2s1 (centres undefined) | -3.93% (inactive) | 
11 | CS(=O)(=O)N1CCC(C(=O)N2CCN(c3ccccc3)CC2)CC1 | -15.5% (inactive) | 
12 | CCOc1c(Nc2cccc(Cl)c2)c(=O)c1=O | -0.433% (inactive) | 
13 | CCOc1ccc(NC(=O)C2CCN(S(=O)(=O)c3cc(-c4noc(C)n4)ccc3C)CC2)cc1 | -26.3% (inactive) | 
14 | C#CC(CCN1CCCCC1)(OC)c1ccccc1 (centres undefined) | 4.82% (inactive) | 
15 | COc1ccc(OCc2ccc(-c3nc(C#N)c(N4CCN(c5ccccc5)CC4)o3)o2)cc1 | 1.42% (inactive) | 
16 | CSc1ccc(NC(=O)/C=C/C(=O)O)cc1 | 13.8% (inactive) | 
17 | COCCNc1ccnc(-c2cccc(NS(C)(=O)=O)c2)n1 | -0.332% (inactive) | 
18 | CCOC(=O)c1c(-c2ccc(C)cc2)csc1/N=C(\C)C1=C(O)c2ccccc2C1=O |  | 23.1 µM (active)
19 | CCCS(=O)(=O)NCc1c(C)ncc2c1CCN(C(=O)c1ccc(F)c(F)c1)C2 | -3.77% [at 9.04 µM] (inactive) | 
20 | Cc1ccc(C)c(NC(=O)C(c2ccccc2)N2CCN(CC(=O)NC3CC3)CC2)c1 (centres undefined) | -36.9% (inactive) | 
21 | C=CC[C@H](CC(=O)OC(C)(C)C)C(=O)OC[C@H]1CCCN1C(=O)[C@H](CC=C)CC(=O)N(CCO)Cc1ccccc1 |  | 16.4 µM (active)
22 | Cn1c(=S)sc2ccc3ccccc3c21 | -11.6% (inactive) | 
23 | NC(=O)C(Cc1ccccc1)NC(=O)C12CC3CC(CC(C3)C1)C2 (centres undefined) | -17.9% (inactive) | 
24 | COC(=O)c1sccc1NC(=O)c1cc(OC)c(OC)c(OC)c1 | -25.4% (inactive) | 
25 | CCc1ccccc1NC(=O)CN(C)C(=O)c1cc(C2CC2)nn1-c1ccccc1 | -25.9% (inactive) | 
26 | COc1cccc(NC(=O)CN(C)C(C)C(=O)Nc2ccc(C#N)cc2)c1 (centres undefined) | 1.07% (inactive) | 
27 | COc1ccc(NS(=O)(=O)c2ccc(Oc3c(C#N)cccc3C#N)cc2)cc1 |  | 10.3 µM (active)

Row | SMILES | activity change, negative = growth inhibition | Potency
28 | COc1cccc(-c2cc3nc4c(c(N5CCC6(CC5)OCCO6)n3n2)CCCC4)c1 |  | 23.1 µM (active)
29 | O=C(N/N=C/c1ccccc1O)/C(=C/c1ccccc1)CCO |  | 3.26 µM (active)
30 | O=C(CNC(=O)c1ccc(Br)o1)Nc1ccccc1 | 6.19% (inactive) | 
31 | CCOC(=O)C1CCN(CC(=O)Nc2ccc(OC)c(S(=O)(=O)N3CCCCC3)c2)CC1 | -23.6% (inactive) | 
32 | CC(Sc1nc(-c2ccccc2)cc(C(F)(F)F)n1)C(=O)Nc1ccc2c(c1)OCO2 (centres undefined) | -27.9% (inactive) | 
33 | COc1ccc(S(=O)(=O)N2C[C@H]3CON(C)[C@H]3C[C@H]2c2cccc(Br)c2)cc1 | -28.7% (inactive) | 
34 | C=CC1=C(C(=O)O)N2C(=O)[C@@H](NC(=O)/C(=N\OCC(=O)O)c3csc(N)n3)[C@H]2SC1 | -9.22% (inactive) | 
35 | COC(=O)Cn1cc(/C=C/[N+](=O)[O-])c2ccccc21 |  | 10.3 µM (active)
36 | Cc1ccccc1NC(=O)Cc1nc(COC(=O)CNC(=O)c2ccc(Cl)cc2Cl)cs1 | -6.01% (inactive) | 
37 | Nc1nc2c(ncn2[C@@H]2O[C@H](CNCc3ccc(OCCCN4CCOCC4)cc3)[C@@H](O)[C@H]2O)c(=O)[nH]1 | 8.06% (inactive) | 
38 | CCOC(=O)C1CCN(c2c(Nc3cc(C)cc(C)c3)c(=O)c2=O)CC1 |  | 14.6 µM (active)
39 | COc1ccc2c(CN3CCN(S(=O)(=O)c4cccs4)CC3)cc(=O)oc2c1 | -24.3% (inactive) | 
40 | CCOC(=O)[C@H]1[C@H]2COc3cc(OC)ccc3[C@@H]2N2C(=O)N(c3ccc(Br)cc3)C(=O)[C@@]12C |  | 25.9 µM (active)
41 | O=C(NCCOc1ccccc1)c1ccccc1F | -3.48% (inactive) | 
42 | CC(C)CC(NS(=O)(=O)c1ccc2c(c1)oc(=O)n2C)C(=O)NCc1ccccc1Cl (centres undefined) | 8.64% (inactive) | 
43 | COC(=O)COc1ccc2c(=O)c(Oc3ccccc3Br)coc2c1 | 9.84% (inactive) | 
44 | Cc1ccc(CC2C(=O)N(c3ccc(F)cc3)C(=O)C2C)cc1 (centres undefined) | 11.8% (inactive) | 
45 | Clc1ccc(CSc2nnc3c(n2)[nH]c2ccccc23)cc1 | -25% (inactive) | 
46 | NC(=O)C1CCCN(CC(=O)N2CCN(c3ccccc3)CC2)C1 (centres undefined) | -9.01% (inactive) | 
47 | O=C(CCc1ccccc1)Nc1ccc(NC(=O)C2CCCCC2)nc1 | -19.2% (inactive) | 
48 | Cc1cccc(NC(=O)C2CCN(C(=O)NC3CCCCC3)CC2)c1 | 2.85% (inactive) | 
49 | CC(=O)NCCc1ccc(S(=O)(=O)Nc2ccc(C)c(S(=O)(=O)N3CCOCC3)c2)cc1 | -15.7% (inactive) | 
50 | CS(=O)(=O)N1CCc2cc(C(=O)Nc3ccccc3)ccc21 | -7.48% (inactive) | 
51 | Cn1nc(-c2ccccc2)c2cc([N+](=O)[O-])ccc21 | -2.27% (inactive) | 
52 | CSc1nc(-c2ccccc2Cl)nc2c1Cc1c(CO)cnc(C)c1O2 |  | 14.6 µM (active)
53 | Cc1occc1-c1nnc(SCC(=O)NC2(C#N)CCCC2)n1C | -10.5% (inactive) | 
54 | CCCCNC(=O)C(=O)c1ccccc1NC(C)=O | -7.11% (inactive) | 
